Measured values from PubChem BioAssay (NCATS).
Records with an inconclusive call do not appear. Activity calls are given as the source filed them. Calls follow the shape of the dose curve; as a rule, active = well fitted curve in the direction sought with a large enough effect; inconclusive = small, poorly fitted or top-dose-only effect, or another doubt; inactive = no such curve, though single readings can be large; an effect the other way counts as inactive or inconclusive.

Columns and labels:
[1] = biological target: Calcium and integrin-binding protein 1 (Homo sapiens) (UniProt Q99828); experiment: Primary qHTS for Identification of Calcium Integrin Binding Protein 1 (CIB1) Competitor (AID 1508620);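 also: GST tagged CIB1 binding a fluorescein labelled alphaIIb integrin peptide tracer; top concentration of the series differs between compounds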
Procedure, shortened: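 CIB1-GST (1 uM final) and compound incubated 15 min at room temperature before adding FITC-alphaIIb peptide tracer (100 nM final). Competition for binding read by fluorescence polarization (ex 480, em 540) after another 15 min at room temperature.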

[2] = Primary qHTS for inhibitors of nuclear receptor binding SET domain protein 2 (NSD2) in an isogenic RCH-ACV NSD2 p.E1099K mutant (9B) (AID 1645876); also: nearly all actives have a fitted effect of over 70% in size
[3] = Primary qHTS for inhibitors of nuclear receptor binding SET domain protein 2 (NSD2) in an RCH-ACV wild type WT cells (2C) (AID 1645877); also: nearly all actives have a fitted effect of over 70% in size
% is scaled to controls: 0 for no effect and ±100 for the full control effect.

Sequence of Calcium and integrin-binding protein 1 (Homo sapiens) (Q99828 whole entry, looked up): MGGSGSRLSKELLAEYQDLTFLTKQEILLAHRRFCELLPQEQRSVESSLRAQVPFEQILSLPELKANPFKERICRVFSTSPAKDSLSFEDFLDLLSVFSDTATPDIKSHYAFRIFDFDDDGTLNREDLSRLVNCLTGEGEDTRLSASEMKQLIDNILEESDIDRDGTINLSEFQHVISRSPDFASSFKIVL

O=C(O)Cc1cn([C@@H]2O[C@H](CO)[C@@H](O)[C@H](O)[C@H]2O[C@@H]2O[C@H](CO)[C@@H](O)[C@H](O)[C@H]2O)c2ccccc12
inactive: Potency [1] | Potency [2] | Potency [3]

CC1(C)C=Cc2c(ccc3c2[N+]([O-])=C2C3(O)CC34NC(=O)C5(CCCN5C3=O)CC4C2(C)C)O1 (stereo unspecified)
inactive: Potency [1] | Potency [2] | Potency [3]

CC1(C)CC[C@]2(C(=O)O)CC[C@]3(C)C(=CCC4[C@@]5(C)C[C@@H](O)[C@H](O)[C@@](C)(CO)C5CC[C@]43C)C2C1 (stereo partly specified)
inactive: Potency [1] | Potency [2] | Potency [3]

CC(=O)OC1C(C)C2C(OC3OC(CO)C(O)C(O)C3O)OC=C(C(=O)O)C2C1OC(=O)c1ccccc1 (stereo unspecified)
inactive: Potency [1] | Potency [2] | Potency [3]

C=C1CCc2occ(C)c2[C@H]2[C@H]1[C@@]13O[C@@]1(C[C@@H](C)[C@H]3OC(C)=O)[C@H]1O[C@@]21C
inactive: Potency [1] | Potency [2] | Potency [3]

CC/C=C\CC1C(CC(=O)O)CCC1OC1OC(CO)C(O)C(O)C1O (stereo unspecified)
inactive: Potency [1] | Potency [2] | Potency [3]

C/C=C(\C)C(=O)OC[C@H]1O[C@@H](O[C@H]2[C@@H](O[C@H]3O[C@H](COC(=O)/C(C)=C/C)[C@@H](O)[C@H](O)[C@H]3O[C@@H]3O[C@H](COC(=O)/C(C)=C/C)[C@@H](O)[C@H](OC(=O)/C(C)=C/C)[C@H]3O)O[C@H](COC(=O)/C(C)=C/C)[C@@H](O)[C@@H]2O)[C@H](O)[C@@H](O)[C@@H]1O
inactive: Potency [1] | activity change, negative = viability loss [2] -1.81% [at 9.23 µM] | activity change, negative = cell killing [3] -6.87% [at 9.23 µM]
